Assay outcomes deposited in PubChem by National Center for Advancing Translational Sciences (NCATS).
The full list was thinned out, with hits kept by preference.
Pf Dd2 growth: Plasmodium falciparum Dd2 growth inhibition | AID 1347417 | P. falciparum Dd2 growth, SYBR Green, 72 h | Potency, µM (series often up to 28.9 µM), without a hit: at the highest dose activity, negative = inhibition, most hits filed as inhibitors | actives 4.3% (n = 120,000); active = well fitted inhibition curve with a large enough effect;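 note: plate controls were DMSO vehicle for no effect and reference drug for full effect; nearly all actives have a fitted effect of over 65% in size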
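Readout: SYBR Green fluorescence, 485 nm excitation, 535 nm emission, after ~16 h lysis at 37C. Before that, Dd2-infected red cells (2.5% hematocrit) grew 72 h with compound, 29 uM top final concentration.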
Numbers without * were called inactive; i = inactive; [ ] = dose if it differs, or a comment. Potency is the fitted concentration of half-maximal effect.

SMILES | Pf Dd2 growth
CC(C)(C)OC(=O)N1CCC(c2c(C(=O)N3CCN(c4ncccn4)CC3)cnn2-c2ccccc2)CC1 | -2%
Fc1ccc(Nc2nc(-c3cccc(Cl)c3)c3c(n2)-c2ccccc2OC3)c(F)c1 | -15%
COCCNC(=O)C1(C)CN(C)Cc2ccc(Nc3cccc(OC)c3)nc21 (stereo not given) | i
CC1(C)[C@H]2CC[C@@H](CNC(=O)c3cncc(Br)c3)[C@@H]1C2 | -21%
Cc1noc(C)c1CN1CCNc2cc(-c3ccccc3)ncc2C1 | -24%[44.1 µM]
Cn1cnc(C(=O)N2CCC(N(Cc3ccccc3)C3CCOCC3)CC2)c1 | -7%
Cc1ccc2nc(-c3ccncc3)c(Nc3ccccc3C)n2c1 | -22%
Cc1ccc(S(=O)(=O)c2nnn3c2nc(NCc2ccccc2)c2sccc23)cc1 | i
CN1CCCC(CN(CCc2ccccc2)C(=O)c2cc[n+]([O-])cc2)C1 (stereo not given) | -16%
COc1ccc(C(=O)N2CCC(Cc3nc(-c4ccc(F)cc4)no3)CC2)c(OC)n1 | -23%
COc1ccc(-c2noc(-c3cccn3CC(=O)Nc3cccc(C)c3)n2)cc1F | -5%
CCOc1ccccc1CNC(=O)c1ccc2c(c1)N(S(C)(=O)=O)CC2 | i
Cc1ccc(NC(=O)c2cc(-c3ccc(Br)s3)nc3ccccc23)cc1F | -22%
Cc1ccccc1OCC(O)Cn1c(=N)n(CCN2CCCCC2)c2ccccc21 (stereo not given) | 2.8µM*
O=C1NCc2ccccc2CC12CCCN2Cc1ccc(Cl)s1 (stereo not given) | 10µM*
CN(CC1CCN(CCc2cccc(F)c2)CC1)C(=O)COc1cccnc1 | -25%
COCCNC(=O)NCCc1noc(C)n1 | 82%
COc1cc(Cl)cc(CN2CCN(c3ncccc3C#N)CC2)c1OC | i
NC(=O)CCC[C@H]1NC[C@@H]2C[C@H]1CN(Cc1ccccc1)C2 | -24%
CN1C(=O)CCC2(CNC(=O)C3CCC3)CCCC=C12 (stereo not given) | 8%
Cc1cc(=O)n2[nH]c(CC(=O)N3CC[C@@](O)(C4CCOCC4)[C@H](C)C3)nc2n1 | -3%
Cc1c(Cl)cccc1NC(=O)CN(CCc1ccccc1)S(=O)(=O)c1ccccc1 | 1%
CN(C)C(=O)c1cc2c(s1)CCC(C(=O)NCc1ccncc1)C2 (stereo not given) | 14%
O=C(N[C@H]1CCN2C(=O)c3cc(-c4ccccc4F)ccc3NC(=O)[C@H]12)c1cnccn1 | 5.6µM*
CC1CCN(C(=O)C2CCN(c3nc(-c4ccccc4)nc4c3CCC4)CC2)CC1 | 1%
SMILES | Pf Dd2 growth
Cc1ccc(C)c(NC(=O)CSc2nc(-c3ccccc3)c(C#N)c(=O)[nH]2)c1 | 21%
COc1ccc(C(=O)N[C@@H]2CCC[C@@H]2C(=O)N2CCN(Cc3ccc(F)cc3)CC2)cc1 | -19%
CCc1ccc2oc(-c3cc(NC(=O)c4cccs4)ccc3Cl)nc2c1 | -16%
COc1ccc(CN2CCC3(CC2)CC(c2cccc(C(F)(F)F)c2)=NO3)cc1 | -23%
CCN(CC)Cc1cnc2c(C(=O)N3CCCC3c3ccccn3)cnn2c1 (stereo not given) | -15%
Fc1ccc(Nc2nc(-c3ccc(F)cc3)c3c(n2)-c2ccccc2OC3)cc1 | 3%
Cc1nnc2n1C(C)CN(C(=O)COc1ccc(-n3cnnn3)cc1)C2 (stereo not given) | -1%
Cc1ccc(CN2CC[C@@H]3[C@H]2C(=O)NC[C@H](CCC(=O)NCc2cccs2)N3C)cc1 | 4%
O=C(NCc1ccco1)c1ccc2c(c1)N(Cc1ccccc1)C(=O)c1ccccc1S2 | i
Cc1cccc(Cl)c1NC(=O)Cn1cccc1-c1nc(-c2ccc(F)cc2)no1 | -24%
Cc1ccc2nc(-c3ccccn3)c(Nc3ccc(F)cc3)n2c1 | 4µM*
Cc1cc2nc3n(c(=O)c2n1CC(=O)NCc1ccccc1)CCCCC3 | i
CO[C@H]1C(=O)N(C(C)C)[C@H]1C1CCN(C(=O)c2nn(C)c3ccccc23)CC1 | -10%
C[C@]1(CO)[C@H]2Cc3sc(NC(=O)c4cccc(F)c4)nc3[C@@H](CC(=O)NCc3ccco3)[C@]2(C)CC[C@H]1O | 8.9µM*
CCC(=O)N1CCc2cc(Br)cc(S(=O)(=O)CCC(=O)Nc3ccc(CC)cc3)c21 | -5%
CCNC(=O)N1CCC(Oc2ccccc2-c2nc(-c3cnccn3)no2)C1 (stereo not given) | -20%
O=C(Cn1cncn1)N1CCN(Cc2ccccn2)[C@@H]2CS(=O)(=O)C[C@@H]21 | 2%
Cc1ccc(CN2CCCCCNC(=O)[C@@H]3CCC[C@@H]32)s1 | -17%
CCOc1ccccc1NC(=O)Cn1c(N2CCC(C)CC2)nc(C)cc1=O | 11µM*
COCCCNC(=O)N1CCCCCNC(=O)[C@@H]2CCCC[C@@H]21 | -11%
Cc1c(-c2ccc(F)cc2)[nH]c2ccc(CNC(=O)c3cnn(C)c3)cc12 | -19%
COc1ccc(CN2C(=O)[C@@H]3C[C@@H](O)CN3C3(CN(Cc4cccs4)C3)C2=O)cc1 | i
O=C1CN(C(=O)COc2ccc(Cl)cc2)C(c2ccc(F)cc2)c2cc(Cl)ccc2N1 (stereo not given) | 10µM*
COc1cccc(C(=O)c2cn(CC(=O)NCc3ccccc3Cl)c3nc(C)ccc3c2=O)c1 | -5%
Cc1nc(C)c(CN2CCOC[C@H](Oc3cnccn3)C2)s1 | 2%[44.1 µM]
SMILES | Pf Dd2 growth
CN(C)CCN(C)[C@@H]1[C@H](O)[C@H](CO)O[C@@H]1CNC1CCN(C)CC1 | 9%
COc1ccccc1Cc1nc(-c2nnn3c2COC(c2ccc(C)cc2)C3)no1 (stereo not given) | 7.9µM*
Cc1cccc(NC(=O)CC2=C3CCCCC3N(C)C2=O)c1 (stereo not given) | -12%
Cc1ccc(S(=O)(=O)NCCc2nnc3ccc(SCc4ccccc4C)nn23)cc1 | 7.9µM*
CN(C)C(=O)c1cccnc1OC1CCN(C(=O)c2ccc(F)c(F)c2)C1 (stereo not given) | 1%
CO[C@H]1C(=O)N(C(C)C)[C@H]1C1CCN(Cc2cccc(F)c2)CC1 | -25%
CC(C)N1C[C@H](O)C[C@H]1c1nnc2n1CCN(C(=O)c1ccccc1)CC2 | 3%
Cc1ccc(C)c(CN2C(=O)c3ccccc3S(=O)(=O)c3ccc(C(=O)N4CCN(C)CC4)cc32)c1 | 5µM*
CCOC(=O)c1c(C)sc(-c2c(-c3cccc(Cl)c3)[nH]c3c2c(=O)n(C)c(=O)n3C)c1O | 146%
Cc1ccc2c(CNCc3cccc(Cl)c3)c(C(=O)O)n(Cc3ccc(F)cc3Cl)c2c1 | 34%
COc1ccc(C2C=C(c3ccc(Cl)cc3)Nc3nc(-c4ccc(Cl)cc4)nn32)cc1 (stereo not given) | 0.1µM*
O=S(=O)(NC[C@H]1Cn2ccnc2CO1)c1ccccc1 | 7%[44.1 µM]
COc1ccc(C(=O)Nc2ccc(-c3noc([C@@H]4CCCN4Cc4c[nH]c5ccccc45)n3)cn2)cc1 | 7.9µM*
Cc1nc(N2CCCC2)c2c(C(=O)Nc3cccc(Cl)c3)c(C)oc2n1 | i
COc1ccc(NC(=O)c2nc(S(C)(=O)=O)ncc2N(Cc2ccc(C)cc2)Cc2ccco2)cc1Cl | 10µM*
COc1ccc(-c2cc(C[C@@H]3CC[C@H](O)[C@@H](CN(Cc4ccccc4OC)Cc4ccccc4OC)O3)no2)cc1 | -19%
CC(CCc1ccccc1)NC(=O)c1ccc(CN2C(=O)NC3(CCOCC3)C2=O)cc1 (stereo not given) | -6%
COc1ccc(-c2ccnc3nc(-c4ccccc4OC)nn23)c(F)c1 | -20%
COC(=O)[C@@H]1Cc2c([nH]c3ccccc23)[C@H]2C[C@@H](N3CCCCC3)C[C@@H](c3ccccc3F)N21 | 4µM*
COC(=O)c1sc2c(c1C)c(=O)n(-c1ccccc1)c(=O)n2CC(=O)Nc1cccc(C)c1 | 11µM*
Cc1cc(C)c2c(=O)cc(C(=O)Nc3sc4c(c3C(=O)NCc3ccco3)CCCC4)oc2c1 | -3%
COc1ccc(N2CC(c3noc(-c4cccc(C)c4)n3)CC2=O)cc1 (stereo not given) | i
